For 12 compounds, growth results are on record in PubChem BioAssay (NCI).

Values joined by “and” are separate entries in the source; they are usually repeats but may differ in a detail not shown here. Equal values may be shown once. Compounds without any hit were thinned out: in the full panel of roughly 83,000, 20% have a hit.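 Method: cells in 96-well plates; compound added at one concentration; 48 h incubation; percent growth measured; values under 10 scored active.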 Active and inactive are the calls of the source.

Some test systems named below: SK-MEL-2 melanoma; EKVX NSCLC; SN12C renal; UO-31 renal; TK-10 renal; ACHN renal; CAKI-1 renal; A498 renal; HL-60(TB) leukemia; CCRF-CEM leukemia.
Holding throughout (test): NCI-60 one-dose screen, 48 h (100 = growth as untreated, 0 = no growth, -100 = all killed)
Common to all, as to details: 10 µM unless noted

On to `COc1cc2c(c(OC)c1OC)-c1ccc(O)cc1[C@@H](NC(C)=O)CC2`, for which the growth was 41.3% (inactive) with SK-MEL-2 melanoma; 44% (inactive) and 22.6% (inactive) with EKVX NSCLC; 29.1% (inactive) and 26.9% (inactive) in the experiment with SN12C renal; 25.5% (inactive) and 33.2% (inactive) with UO-31 renal; 11.1% (inactive) and 38.5% (inactive) with TK-10 renal; 24.8% (inactive) and 25.8% (inactive) in the experiment on ACHN renal. Besides, the growth is -5.9% (active) and 16.1% (inactive) in the experiment on CAKI-1 renal; -12.9% (active) in the experiment with A498 renal; -13.2% (active) and -32.3% (active) with HL-60(TB) leukemia; 20.6% (inactive) and -8.81% (active) with CCRF-CEM leukemia.
`CC/C(Cc1ccccc1)=C(\c1ccc(OCCN2CCCC2)cc1)c1ccc(OC(=O)NCc2ccccc2)cc1`: the growth with SK-MEL-2 melanoma was 95.2% (inactive); with EKVX NSCLC, 66.9% (inactive); in the experiment on SN12C renal, 54.2% (inactive); in the experiment on UO-31 renal, 33.8% (inactive); with TK-10 renal, 84.7% (inactive); with ACHN renal, 63% (inactive). In addition, the growth with CAKI-1 renal was 87.8% (inactive); with A498 renal it was 74.1% (inactive); in the experiment on HL-60(TB) leukemia it was -1.94% (active); with CCRF-CEM leukemia, 33.7% (inactive).
As for `C[C@]12CC[C@H]3[C@@H](CC=C4c5nc(N)sc5CC[C@@]43C)[C@@H]1CC[C@@H]2O`, the growth was 98% (inactive) in the experiment with SK-MEL-2 melanoma; 101% (inactive) with EKVX NSCLC; 93.8% (inactive) in the experiment with SN12C renal; 96.3% (inactive) in the experiment with UO-31 renal; 102% (inactive) with TK-10 renal; 106% (inactive) in the experiment on ACHN renal. For the same compound, the growth is 91.7% (inactive) in the experiment on CAKI-1 renal, 86% (inactive) in the experiment on A498 renal, 87.8% (inactive) in the experiment on HL-60(TB) leukemia and 91.2% (inactive) with CCRF-CEM leukemia.
`COc1cc(C2C3=C(CCCC3=O)N(CCO)c3cc4c(cc32)CCC4)cc(OC)c1OC` (stereo not given): the growth with SK-MEL-2 melanoma was 76.9% (inactive); in the experiment with EKVX NSCLC, 81.2% (inactive); in the experiment on SN12C renal, 92.6% (inactive); in the experiment with UO-31 renal, 67.8% (inactive); in the experiment with TK-10 renal, 82.1% (inactive); with ACHN renal it was 94.9% (inactive). The growth with CAKI-1 renal is 64% (inactive); in the experiment with A498 renal, 100% (inactive); in the experiment with HL-60(TB) leukemia it was 102% (inactive); with CCRF-CEM leukemia, 20.3% (inactive).
Turning to `C[C@]12CCc3sc(Nc4ccc(O)cc4)nc3C1=CC[C@@H]1[C@@H]2CC[C@]2(C)C(=O)CC[C@@H]12`, the growth was 72.5% (inactive) with SK-MEL-2 melanoma; 98% (inactive) in the experiment on EKVX NSCLC; 30.4% (inactive) with SN12C renal; -48.8% (active) with UO-31 renal; 22.8% (inactive) with TK-10 renal; -17.3% (active) with ACHN renal. For the same compound, the growth in the experiment with CAKI-1 renal is 47.1% (inactive); in the experiment with A498 renal, 101% (inactive); in the experiment with HL-60(TB) leukemia it was 8.98% (active); with CCRF-CEM leukemia, 8.33% (active).
With `Cc1cc2c(cc1-c1ccnc(/C=C/C(=O)O)c1)C(C)(C)CCC2(C)C`, the growth is 93.9% (inactive) with SK-MEL-2 melanoma; 86.1% (inactive) with EKVX NSCLC; 88% (inactive) with SN12C renal; 62.1% (inactive) with UO-31 renal; 115% (inactive) in the experiment with TK-10 renal; 81.6% (inactive) in the experiment with ACHN renal. In addition, the growth in the experiment on CAKI-1 renal is 91.8% (inactive); in the experiment with A498 renal it was 73.7% (inactive); in the experiment with HL-60(TB) leukemia, 59.2% (inactive); with CCRF-CEM leukemia, 95.7% (inactive).
As to `CC1(C)C=Cc2c(ccc3c2[N+]([O-])=C2C3=C[C@@]34NC(=O)[C@]5(CCCN5C3=O)C[C@@H]4C2(C)C)O1`, the growth is 69.8% (inactive) in the experiment on SK-MEL-2 melanoma; 34.3% (inactive) with EKVX NSCLC; 30.7% (inactive) with SN12C renal; 73.5% (inactive) in the experiment on UO-31 renal; 83.1% (inactive) in the experiment on TK-10 renal; 39.7% (inactive) in the experiment on ACHN renal. For the same compound, the growth with CAKI-1 renal is 27% (inactive); with A498 renal it was 69% (inactive); with HL-60(TB) leukemia it was 33.6% (inactive); in the experiment on CCRF-CEM leukemia it was 14.2% (inactive).
In the case of `CC(=O)Nc1nc2c(s1)C1=CC[C@H]3[C@@H]4CC[C@H](OC(C)=O)[C@@]4(C)CC[C@@H]3[C@@]1(C)CC2`, the growth in the experiment with SK-MEL-2 melanoma is 50.3% (inactive); with EKVX NSCLC, 82.9% (inactive); in the experiment on SN12C renal, 69.7% (inactive); in the experiment with UO-31 renal, 72.7% (inactive); in the experiment with TK-10 renal, 96.2% (inactive); in the experiment with ACHN renal, 67.7% (inactive). Further, the growth is 24.4% (inactive) with CAKI-1 renal, 62.1% (inactive) in the experiment with A498 renal, 43.4% (inactive) in the experiment on HL-60(TB) leukemia and 57.7% (inactive) with CCRF-CEM leukemia.
For the compound `COc1ccn(C)c(=O)c1C#N`, the growth in the experiment on SK-MEL-2 melanoma is 72.9% (inactive); in the experiment with EKVX NSCLC it was 105% (inactive); in the experiment on SN12C renal it was 105% (inactive); with UO-31 renal, 87.2% (inactive); in the experiment on TK-10 renal it was 78.5% (inactive); with ACHN renal it was 102% (inactive). Moreover, the growth with CAKI-1 renal is 100% (inactive); in the experiment with A498 renal, 86.2% (inactive); in the experiment with HL-60(TB) leukemia, 104% (inactive); with CCRF-CEM leukemia, 120% (inactive).
For `CC(C)COC(=O)Cc1ccccc1`, the growth was 113% (inactive) in the experiment with SK-MEL-2 melanoma; 109% (inactive) with EKVX NSCLC; 94.2% (inactive) in the experiment on SN12C renal; 102% (inactive) in the experiment on UO-31 renal; 95.3% (inactive) in the experiment on TK-10 renal; 108% (inactive) in the experiment on ACHN renal. For the same compound, the growth was 101% (inactive) in the experiment on CAKI-1 renal, 81.1% (inactive) in the experiment on A498 renal, 109% (inactive) in the experiment on HL-60(TB) leukemia and 95.3% (inactive) with CCRF-CEM leukemia.
As to `O=C(Cc1ccccc1)NC(O)C(Cl)(Cl)Cl` (stereo not given), the growth in the experiment on SK-MEL-2 melanoma was 105% (inactive); in the experiment with EKVX NSCLC, 124% (inactive); with SN12C renal it was 99.3% (inactive); in the experiment on UO-31 renal it was 93.8% (inactive); in the experiment on TK-10 renal, 99.8% (inactive); with ACHN renal, 120% (inactive). In addition, the growth was 108% (inactive) in the experiment on CAKI-1 renal, 104% (inactive) with A498 renal, 101% (inactive) in the experiment on HL-60(TB) leukemia and 106% (inactive) with CCRF-CEM leukemia.
Turning to `CCCCCCCCCCCCCCCC[n+]1ccccc1`, the growth in the experiment with SK-MEL-2 melanoma is -83.3% (active) and -80.1% (active); in the experiment on EKVX NSCLC, -47.9% (active) and -2.17% (active); in the experiment with SN12C renal, -37.9% (active) and -29.2% (active); in the experiment with UO-31 renal it was -28% (active) and 11.7% (inactive); in the experiment on TK-10 renal, -74.4% (active); with ACHN renal it was -23.8% (active) and 7.44% (active). The growth in the experiment on CAKI-1 renal is -16.1% (active) and -34.4% (active); with A498 renal, -18.7% (active) and -7.63% (active); in the experiment on HL-60(TB) leukemia it was -55.7% (active); with CCRF-CEM leukemia, -69% (active) and -43.7% (active).
